# Source: PubChem BioAssay AID602468 (The Scripps Research Institute Molecular Screening Center, 2012)
# Activity calls are given as the source filed them. The rule behind the calls is not given here.
# System: MBM
# Experiment: cysteine-reactive anti-target inhibition count, late-stage follow-up, selectivity assay for PME-1 inhibitor project, gel-based competitive ABPP, fluorescence, MBM, Neuro-2A (AID 602468)
# Details: MBM or Neuro-2A, in vitro, at 10 µM, stronger effect = lower value
smiles,measurement,value
CC[C@@]1(c2ccc(C)cc2)C(=O)N(C(=O)OC(C)C)N1C(=O)OC(C)C,number of anti-targets inhibited,0 (inactive)
